Inconclusive results are not listed. Where a call stands in place of a potency, no number is given. Unmarked numbers belong to inactive results. Calls of active or inactive are those of the source. The call rests on the fitted dose curve; in most records, active means well fitted cell-killing curve with a large enough effect; inconclusive means small, poorly fitted or top-dose-only effect, or effect the other way; inactive means flat fitted curve, though single readings scatter. Where a SMILES comes first, the peptide text is derived from it.
System: OV90
Assay: Primary qHTS to identify gynecologic anti-cancer compounds using libraries of approved drugs and bioactive compounds (AID 1345084); further: nearly all actives have a fitted effect of over 55% in size
Settings: Gynecologic cancer cell panel viability, ATPlite luminescence, 48 h; series mostly up to 57.5 µM
Procedure, shortened: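 In this quantitative HTS, cell killing is estimated from loss of ATP-dependent luciferase light. Cells see five compound concentrations over a 48 h exposure.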

SMILES | Potency | activity change, negative = cytotoxicity
Nc1nc(CC(=O)Nc2ccc(CCNCC(O)c3ccccc3)cc2)cs1 (centres undefined) | inactive | 
COc1ccc([C@@H]2N[C@H](C(=O)O)Cc3c2[nH]c2ccccc32)cc1CN1CCN(c2ccccc2F)CC1 | inactive | 
CC1NC(=O)CNC(=O)C(C(C)C)NC(=O)C2CCCN2C(=O)C(C(C)C)NC(=O)C(Cc2c[nH]c3ccccc23)NC1=O (centres undefined) (cyclo(GAWVPV); configuration not given here) | inactive | 
CC(C)(C)c1cc(CN2CCN(CC(O)c3ccc(Cl)cc3)CC2)cc(C(C)(C)C)c1O (centres undefined) | inactive | 
CC[C@@H](c1ccc(F)c(F)c1)n1c(C(=O)OC)c(-c2ccno2)[nH]c1=S | inactive | 
O=C(O)C[C@H]1CCC(=O)[C@@H]1C/C=C\CCOC1OC(CO)C(O)C(O)C1O (some centres undefined) | inactive | 
N#Cc1ccc2[nH]c(O)c(-c3ccc(CN4CCOCC4)cn3)c2c1 | inactive | 
COc1ccc(C(OC2OC(CO)C(O)C(O)C2O)C(C)O)cc1 (centres undefined) | inactive | 
CC1CCC2(C(=O)OC3OC(COC4OC(CO)C(O)C(O)C4O)C(O)C(O)C3O)CCC3(C)C(=CCC4C5(C)CCC(O)C(C)(C(=O)O)C5CCC43C)C2C1(C)O (centres undefined) |  | 27% [at 11.6 µM]
Cc1cc(N2CCCCC2)nc2ccccc12 | inactive | 
C=CC1(C)CC2=CCC3C(C)(C(=O)O)CCCC3(C)C2CC1OC(C)=O (centres undefined) | inactive | 
O=S(=O)(NC1CCNCC1)c1cc(S(=O)(=O)c2ccccc2)ccc1C(F)(F)F | inactive | 
CC1CCC2(C(=O)OC3OC(CO)C(O)C(O)C3O)CCC3(C)C(=CCC4C5(C)CC(O)C(O)C(C)(C(=O)O)C5CCC43C)C2C1(C)O (centres undefined) | inactive | 
Cc1nnc(C(C)C)n1C1CC2CCC(C1)N2CC[C@H](NC(=O)C1CCC(F)(F)CC1)c1ccccc1 (some centres undefined) | inactive | 
Cc1nn(C)c2c1C(c1ccc(C(F)(F)F)cc1)C(C#N)=C(N)O2 (centres undefined) | inactive | 
CC(=O)[C@@H]1CC[C@]2(C(=O)O)CC[C@]3(C)C(CCC4[C@@]5(C)CC[C@H](O)C(C)(C)C5CC[C@]43C)C12 (some centres undefined) | inactive | 
COc1cc(/C=C/C(=O)OC(C)(C)C(OC2OC(CO)C(O)C(O)C2O)C(=O)OCc2ccc(OC3OC(CO)C(O)C(O)C3O)cc2)ccc1O (centres undefined) | inactive | 

SMILES | Potency | activity change, negative = cytotoxicity
OC[C@H]1O[C@@H](Oc2cc(O)cc(/C=C/c3ccc(O)cc3)c2)[C@H](O)[C@@H](O)[C@@H]1O | inactive | 
CC(C)=CCC[C@](C)(O[C@@H]1O[C@H](CO[C@@H]2OC[C@@H](O)[C@H](O)[C@H]2O)[C@@H](O)[C@H](O)[C@H]1O)[C@H]1CC[C@]2(C)[C@@H]1[C@H](O)C[C@@H]1[C@@]3(C)CC[C@H](O[C@@H]4O[C@H](CO)[C@@H](O)[C@H](O)[C@H]4O[C@@H]4O[C@H](CO)[C@@H](O)[C@H](O)[C@H]4O)C(C)(C)[C@@H]3CC[C@]12C | inactive | 
COc1ccc2c(c1)OC[C@]1(O)c3cc4c(cc3O[C@H]21)OCO4 | inactive | 
COC1=CC(=O)O[C@@H](/C=C/c2ccccc2)[C@@H]1O | inactive | 
CCOC(=O)N1CCC(NCCNC(=O)c2ccccc2C)CC1 | inactive | 
O=C1N(CC2CCCCN2)CCN1c1ccccc1 (centres undefined) | inactive | 
COc1cc(C(C)=O)ccc1O[C@@H]1O[C@H](CO[C@@H]2O[C@@H](C)[C@H](O)[C@@H](O)[C@H]2O)[C@@H](O)[C@H](O)[C@H]1O | inactive | 
COC(=O)[C@@]1(O)C=CC[C@@H]2[C@@]3(C)C[C@@H](c4ccoc4)OC(=O)[C@H]3CC[C@]21C | inactive | 
COc1ccc(C(=O)O[C@H]2CC(C)=CC[C@@]3(C)[C@@H](OC(C)=O)C[C@@](O)(C(C)C)[C@H]23)cc1 | inactive | 
CC1(C)CC(=O)N(CCCCN2CCN(c3ncccn3)CC2)C(=O)C1 | inactive | 
C=C1CC[C@H]2[C@@](C)(CCC(O)[C@@]2(C)CO)[C@@H]1C/C=C(/C(=O)O)C(O)CO (some centres undefined) | inactive | 
COc1cc(/C=C/C(=O)OC2CC(C)=C(C(=O)O)/C2=C/CO[C@@H]2O[C@H](CO)[C@@H](O)[C@H](O)[C@H]2O)ccc1O (some centres undefined) | inactive | 
CC(=O)OCC1=C[C@H](O)[C@@H]2C(C(=O)O)=CO[C@@H](O[C@@H]3O[C@H](CO)[C@@H](O)[C@H](O)[C@H]3O)[C@H]12 | inactive | 
C=CC(C)(C)O[C@@H]1O[C@H](CO[C@@H]2OC[C@](O)(CO)[C@H]2O)[C@@H](O)[C@H](O)[C@H]1O | inactive | 
COC(=O)[C@@H]1C2CC3c4[nH]c5ccccc5c4CCN3CC2CC[C@@H]1O (some centres undefined) | inactive | 
FC(F)(F)c1cc(C(F)(F)F)c2ccc3nc(-c4nnco4)cn3c2n1 | inactive | 
COC(=O)C1=COC(OC2OC(CO)C(O)C(O)C2O)C2C1CC(OC(=O)C(O)CC(=O)O)C2C (centres undefined) | inactive | 

— PubChem BioAssay (NCATS)
